Measurements as given in PubChem BioAssay AID1992 (Sanford-Burnham Center for Chemical Genomics, 2009).
Hit rate of the full screen: of about 50,000 compounds, about 350 (0.7%) were called active. The sample as a whole holds a higher share of actives than the screen did. Unmarked numbers belong to inactive results. No stated cut-off is given here; in the data, active means inhibition above about 60%; inactive means the rest.

target: Dual specificity protein phosphatase 3 (Homo sapiens) (UniProt P51452); test: human DUSP3 activity blockers – biochemical, colorimetric, HTS, primary screen (AID 1992); settings: recombinant VHR phosphatase, colorimetric substrate read-out; at 20 µM; stronger effect = higher value
Sequence (P51452 whole entry, looked up): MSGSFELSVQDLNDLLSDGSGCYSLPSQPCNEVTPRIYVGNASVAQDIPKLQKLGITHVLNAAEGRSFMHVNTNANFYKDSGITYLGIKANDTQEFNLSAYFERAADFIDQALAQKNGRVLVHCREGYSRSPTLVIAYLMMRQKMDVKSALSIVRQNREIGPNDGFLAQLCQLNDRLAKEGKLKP

Compared with `CSc1nc(SC)c2c3c(sc2n1)COC(C)(C)C3`, `Cc1cc2c(cc1C)-c1nc3ccccc3c(=O)n1C(C)(C)C2` is lower in inhibition: 4.5% for the first, -9.1% for the second.

Compared with `CC1(C)CC(NC(=O)c2ccccc2C(=O)O)CC(C)(C)N1`, `CC(C)c1ccc(C(=O)NC2CC2)cc1` is higher in inhibition: -26.8% for the first, 0% for the second.

Compared with `COc1ccc(N2C(=O)C3C(C2=O)C2C=CC3C23CC3)cc1` (stereo not drawn), `O=C1C2C(C(=O)N1/N=C/C=C/c1ccccc1)C1C=CC2C12CC2` (stereo not drawn) is higher in inhibition: -13% for the first, -11.9% for the second.

First: Cc1ccc(C)c(NC(=O)CN(c2ccc(F)cc2)S(=O)(=O)c2ccccc2)c1
Second: COc1cccc(NC(=O)CN(c2cccc([N+](=O)[O-])c2)S(=O)(=O)c2ccccc2)c1
The inhibition of the first is higher: -21.2% for the first, -23.4% for the second.

Going from `CCCCCCOc1ccc(/C=C2/C(=O)ON=C2c2ccccc2)cc1` to `COc1ccccc1OCCOc1ccc(/C=N/n2cnnc2)cc1`, the inhibition rises from 1.2% to 14.5%.

Going from `COC(=O)C(=C/C=C/N(C)C)C(=O)OC` to `CCOc1cccc2c1NC(C)(C)C(=S)C2=C1SC(C(=O)OC)=C(C(=O)OC)S1`, the inhibition falls from -1.7% to -4.6%.

First: COc1ccc(C2=C/C(=C/c3cccc(OC)c3OC(C)=O)C(=O)O2)cc1
Second: CC(=O)Oc1ccc(/C=C2\C=C(c3ccc(Br)cc3)OC2=O)c(OC(C)=O)c1
The inhibition of the first is lower: 2.4% for the first, 5.9% for the second.

Going from `O=C1c2cccc3cc(Br)cc(c23)C(=O)N1Nc1ccccc1` to `Cc1cccc(NC(=O)c2cc(-c3ccc(Br)cc3)nc3ccccc23)n1`, the inhibition falls from -21.6% to -30.2%.

Going from `COc1ccccc1OCCCCOc1c(C)cccc1C` to `CCOc1cc(/C=N/n2cnnc2)ccc1OCCOc1ccccc1C`, the inhibition falls from 27.1% to -20.4%.

Compared with `COc1ccc(C2CC(c3ccccc3)=NN2c2ccccc2OC)cc1` (stereo not drawn), `CCOc1ccc(N2C(=O)S/C(=C\c3ccccc3OC)C2=O)cc1` is lower in inhibition: 8.3% for the first, -12.5% for the second.

First: COc1ccc(/C=C2/SC(=S)N(Cc3ccccc3)C2=O)cc1OC
Second: CC(C)CN1C(=O)/C(=C/c2cccc(Oc3ccccc3)c2)SC1=S
The inhibition of the first is lower: -6.8% for the first, -0.1% for the second.

Compared with `Cc1ccc(NC(=O)CC2SC(N)=NC2=O)c([N+](=O)[O-])c1` (stereo not drawn), `CC(C)(C)c1cc(Br)ccc1OCC(=O)Nc1ccccc1[N+](=O)[O-]` is lower in inhibition: 24.8% for the first, -0.7% for the second.

First: COc1ccc(N2C(=O)NC(=O)/C(=C/c3cccn3-c3ccc([N+](=O)[O-])cc3)C2=O)cc1
Second: COc1ccc(CCNS(=O)(=O)c2cccc([N+](=O)[O-])c2)cc1
The inhibition of the first is lower: -13.8% for the first, 8.5% for the second.

Compared with `C=CCN1C(=O)/C(=C\c2cc(OC)c(O)c([N+](=O)[O-])c2)C(=O)NC1=S`, `C=CCc1ccccc1OCCOc1c(I)cc(/C=C2/SC(=S)N(C)C2=O)cc1OC` is lower in inhibition: 3.8% for the first, -23.1% for the second.

First: CCOC(=O)CCCN1C(=O)/C(=C/c2ccccc2)SC1=S
Second: CN(C)CCOC(=O)CCN1C(=O)/C(=C/c2ccc(Cl)cc2Cl)SC1=S
The inhibition of the first is lower: -3.8% for the first, -1.5% for the second.

First: CCOC(=O)c1sc(C)c(C(N)=O)c1N
Second: CCOC(=O)c1c(NC(=O)c2cc(OC)c(OC)c(OC)c2)sc(C(N)=O)c1C
The inhibition of the first is lower: 0.2% for the first, 1.3% for the second.

Compared with `O=C1N/C(=N/N=C/c2ccc3c(c2)OCO3)SC1c1ccccc1` (stereo not drawn), `O=C1N/C(=N\N=C\c2ccccc2O)SC1Cc1cccc(C(F)(F)F)c1` (stereo not drawn) is lower in inhibition: -3.2% for the first, -19.6% for the second.

First: O=C(Nc1c(Cl)cccc1Cl)c1ccc(Cl)c(Cl)c1
Second: COc1ccc(C(=O)/C=C/Nc2cccc(Cl)c2Cl)cc1
The inhibition of the first is lower: -2% for the first, 3.3% for the second.

First: CCc1cccc(CC)c1NC(=O)c1ccccc1OC
Second: CCN(CC)c1ccc(NC(=O)c2oc3ccccc3c2C)cc1
The inhibition of the first is lower: 2.4% for the first, 7.4% for the second.

Compared with `CCOC(=O)c1ccc(NC(=O)/C(C#N)=C2\NC(C)(C)Cc3ccccc32)cc1`, `C/C(=N/NC(=O)c1ccccc1C)c1ccc(NC(=O)C(F)(F)F)cc1` is lower in inhibition: -14% for the first, -15.5% for the second.

Compared with `Cc1cc(OCC(=O)Nc2cccnc2)ccc1Cl`, `Cc1cccc(NC(=O)CCCOc2ccccc2)c1C` is lower in inhibition: -1.1% for the first, -23.5% for the second.

First: CCOC(=O)c1ccccc1N/C=C(\C#N)C(=O)NCc1ccccc1
Second: N#C/C(=C\c1cn(CC(=O)Nc2ccccc2)c2ccccc12)C(=O)Nc1ccc(F)cc1
The inhibition of the first is lower: -12% for the first, 23.2% for the second.

Going from `CC1=C(C(=O)c2ccccc2)C(c2ccc([N+](=O)[O-])cc2)NC(=O)N1` (stereo not drawn) to `CC1=C(C(=O)OCc2ccccc2)C(c2ccc(C(F)(F)F)cc2)CC(=O)N1` (stereo not drawn), the inhibition rises from -1.5% to 8.1%.

Compared with `COc1ccc(C(=O)N2CCN(Cc3cccc(OC)c3OC)CC2)cc1OC`, `O=C(c1nn2c(c1Cl)NC(c1ccc(F)cc1)CC2C(F)(F)F)N1CCN(Cc2ccccc2)CC1` (stereo not drawn) is higher in inhibition: -15.2% for the first, -2.9% for the second.

First: COc1ccc(OC(C)C(=O)NCCc2nc3ccccc3[nH]2)cc1 (stereo not drawn)
Second: CC(=O)Nc1ccc(S(=O)(=O)Nc2cccc(-c3nc4ccccc4[nH]3)c2)cc1
The inhibition of the first is lower: -9.3% for the first, -3% for the second.

Going from `Cc1cc(C(=O)N/N=C/c2ccc(Br)c([N+](=O)[O-])c2)n[nH]1` to `Cc1ccccc1NCC(=O)N/N=C\c1cc([N+](=O)[O-])cc(Br)c1O`, the inhibition rises from -1.6% to 31.8%.

Going from `CC(C)(C)OC(=O)NC(Cc1c[nH]c2ccccc12)C(=O)N1CCOCC1` (stereo not drawn) to `Cc1ccc(-c2cc(C(=O)N3CC(C)CC(C)C3)c3ccccc3n2)cc1C` (stereo not drawn), the inhibition rises from 4.4% to 30.2%.

Compared with `Cc1cc(NC(=O)C2CCCCC2)cc(C)c1O`, `O=C(Nc1cccc(Br)c1)C(=O)NC1CCCC1` is lower in inhibition: -10.1% for the first, -18.7% for the second.

Going from `COc1cccc(C2/C(=C(\O)c3ccc(Cl)cc3)C(=O)C(=O)N2c2cccnc2)c1` (stereo not drawn) to `CC(C)(C)c1cc(N2C(=O)C(=O)/C(=C(\O)c3ccccc3)C2c2cccc([N+](=O)[O-])c2)no1` (stereo not drawn), the inhibition rises from -0.3% to 10.1%.

Going from `O=c1oc2c(-c3cc(Cl)ccc3Cl)cc(O)cc2s1` to `O=C1S/C(=C/c2ccc(-c3ccc(Cl)cc3Cl)o2)C(=O)N1c1ccccc1`, the inhibition falls from 14% to -7.5%.

Compared with `CCOc1ccc(-n2c(O)c(C=C3C=CC=N3)c(=O)[nH]c2=O)cc1`, `O=c1[nH]c(=O)n(-c2ccc(Cl)cc2)c(O)c1/C=C1/C=CC=N1` is higher in inhibition: 3% for the first, 37.9% for the second.

Going from `Cc1cc2c(cc1C)NC(CC(=O)Nc1ccccc1C(F)(F)F)C(=O)N2` (stereo not drawn) to `Cc1ccc(NC(=O)CC2Nc3cc(C)c(C)cc3NC2=O)cc1` (stereo not drawn), the inhibition rises from -0.3% to 33.7%.

Going from `CC(C)c1ccc(NC(=O)CN(c2ccc(Oc3ccccc3)cc2)S(C)(=O)=O)cc1` to `CC(NC(=O)C1CC(=O)N(c2ccc(Br)cc2)C1)c1ccccc1` (stereo not drawn), the inhibition rises from -26.4% to 16.1%.

First: CCCOC(=O)c1ccc(N=Cc2ccc([N+](=O)[O-])cc2)cc1
Second: COC(=O)c1ccc(/C=N/Nc2nncc(-c3ccccc3)n2)cc1
The inhibition of the first is higher: 3.4% for the first, -34% for the second.

Compared with `O=C(NCCN1CCOCC1)c1cc2nc(-c3ccc([N+](=O)[O-])cc3)cc(C(F)(F)F)n2n1`, `Cc1cc(C)c2cccc(NC(=S)NC(=O)c3cccc([N+](=O)[O-])c3)c2n1` is higher in inhibition: -23.4% for the first, -0.4% for the second.

Going from `Cc1ccc(-c2ccc(C)cc2N)c(N)c1` to `Cc1ccc2c(c1)C(c1ccccc1[N+](=O)[O-])CC(=O)N2` (stereo not drawn), the inhibition falls from -3% to -4.5%.

Going from `O=C(NCc1ccccc1)c1ccc(CN2CCN(c3ccccc3)CC2)cc1` to `S=c1n(CN2CCOCC2)nc(-c2ccccc2Cl)n1-c1ccccc1`, the inhibition falls from 5.6% to -3.8%.

Going from `Cc1cc(Br)cc(/C=N/NC(=O)c2cncc(Br)c2)c1O` to `CCn1c(=O)c(C(=O)Nc2ccccc2Br)c(O)c2ccccc21`, the inhibition falls from -16.6% to -20.9%.

First: Cc1ncc(C[n+]2csc3ccccc32)c(N)n1
Second: O=[N+]([O-])c1nonc1NCn1nnc2ccccc21
The inhibition of the first is higher: 23.5% for the first, -8% for the second.

Going from `COc1ccc(C=O)c2c(O)cccc12` to `COc1ccc(/C=N/NC(=O)C2CC2)c(OC)c1OC`, the inhibition falls from 2.1% to -32.4%.

Compared with `CCN(C=NC1=NN(c2ccccc2)CC1)CC`, `O=C(NCCCn1ccnc1)c1ccccc1[N+](=O)[O-]` is higher in inhibition: 2.7% for the first, 5.9% for the second.

Going from `O=C1C(=O)N(Cc2ccccc2)C2C=CC=CC12` (stereo not drawn) to `O=C1NC(=O)C(=Cc2cccc(OCc3ccccc3)c2)C(=O)N1`, the inhibition falls from 7.6% to -24.8%.

Going from `O=C(Nc1cc(Cl)cc(Cl)c1)C1COc2ccccc2O1` (stereo not drawn) to `Cc1onc(-c2c(Cl)cccc2Cl)c1C(=O)Nc1sc2c(c1C(N)=O)CCCC2`, the inhibition falls from -3% to -46.5%.

For `COc1cccc(OCCOc2cccc(/C=C3/SC(=S)N(Cc4ccccc4)C3=O)c2)c1`, the inhibition was 112% (active).
With `C=CCN1C(=O)/C(=C\c2cccn2-c2cccc([N+](=O)[O-])c2)C(=O)NC1=S` the inhibition was 85.9% (active).
In the case of `O=c1[nH]c(=S)n(-c2cccc(Cl)c2)c(O)c1/C=C1/C=CC=N1`, the inhibition was 87.4% (active).
For `O=C(CC1Nc2ccccc2NC1=O)Nc1ccccc1NC(=O)CC1Nc2ccccc2NC1=O` (stereo not drawn), the inhibition was 97.7% (active).
With `Cc1cccc(OCCOc2cccc(/C=N/n3cnnc3)c2)c1` the inhibition was 112% (active).
For `O=C(O)CCN1C(=O)/C(=C/c2ccc(-c3cc(Cl)ccc3Cl)o2)SC1=S`, the inhibition was 73% (active).
For `O=C1C=CC2=C3Oc4c(ccc5cc(O)ccc45)C(c4ccccc4C(=O)O)C3C=CC2=C1` (stereo not drawn), the inhibition was 85.5% (active).
